Assay results taken from PubChem BioAssay (EPA / NIEHS).
Inconclusive results are not listed. The source made the active and inactive calls. Rule for the calls, unless noted: active = hit-call score of the fitted dose curve at least 0.9, where 1 is the maximum; inactive = score below 0.9.

Experiments:
[1] = ATG_CRE_CIS: Attagene CIS-FACTORIAL HepG2 Assay for human cAMP Responsive Element (CRE) binding protein 3 (AID 2282926); conditions: HepG2 CRE cis-reporter, Attagene multiplexed mRNA; actives raise or lower the signal
Outline: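 Endogenous transcription factor activity read via CRE-regulated reporter transcripts in transfected HepG2 cells. After 24 h exposure, RNA was reverse-transcribed, amplified, fluorescently labelled and sized by capillary electrophoresis; gain or loss fitted against DMSO.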

[2] = ATG_DR4_LXR_CIS: Attagene CIS-FACTORIAL HepG2 Assay for human Liver X Receptor (LXR), DR4 submotif (AID 2282929); conditions: HepG2 Attagene DR4 cis-reporter, mRNA transcription; actives raise or lower the signal
Outline: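 Fluorescence intensity of labelled reporter cDNA fragments, separated by capillary electrophoresis, gives the signal. HepG2 cells bearing cis-regulated reporter constructs were treated 24 h; activity fitted bidirectionally relative to DMSO negative control.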

[3] = ATG_AP_2_CIS: Attagene CIS-FACTORIAL HepG2 Assay for human Activator Protein 2 (AP-2) (AID 2282932); conditions: HepG2 AP-2 cis-reporter, Attagene transcription factor profiling; actives raise or lower the signal
Outline: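 Assay in transfected HepG2 with promoter-regulated reporters, 24 h incubation after dosing. Signal is reporter mRNA fluorescence (RT-PCR, capillary electrophoresis), analysed for both increases and decreases relative to DMSO controls.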

[4] = ATG_BRE_CIS: Attagene CIS-FACTORIAL HepG2 Assay for human Bone Morphogenetic Protein (BMP) Response Element (BRE) (AID 2282933); conditions: HepG2 BMP response element reporter, Attagene transcription factor profiling; actives raise or lower the signal
Outline: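 Transient MRTU transfection of human HepG2 liver cells; 24 h compound treatment; total RNA isolated, reverse-transcribed, PCR-amplified, 6-FAM labelled, HpaI-cut, capillary electrophoresis. DMSO = negative control/baseline, bidirectional fit.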

[5] = target: Transcription factor E2F1 (Homo sapiens) (UniProt Q01094); test: ATG_E2F_CIS: Attagene CIS-FACTORIAL HepG2 Assay for human E2F Transcription Factor 1 (AID 2282935); conditions: HepG2 Attagene cis-reporter, E2F reporter RNA transcripts; actives raise or lower the signal
Outline: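 In this cis-factorial format, endogenous factor activity drives transfected reporters in HepG2; transcripts collected at 24 h are quantified by fluorescence after RT-PCR and capillary separation.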

[6] = ATG_E_Box_CIS: Attagene CIS-FACTORIAL HepG2 Assay for human Enhancer Box (E-box) (AID 2282936); conditions: HepG2 E-box cis-reporter transcription, actives raise or lower the signal
Outline: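 Measured 24 h post-dosing in HepG2 cells transfected with multiple cis-regulated reporter units, signal being reporter mRNA induction detected by fluorescent RT-PCR with capillary electrophoresis; gain or loss fitted against DMSO.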

[7] = ATG_M_19_CIS: Attagene CIS-FACTORIAL HepG2 Assay for M19 Transcription Factor (Internal Marker) (AID 2282939); conditions: HepG2 Attagene CIS-FACTORIAL M19 internal marker reporter; actives raise or lower the signal
Outline: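 Transfect HepG2 with MRTU reporter library → dose chemical, 24 h → isolate total RNA, reverse-transcribe with oligo(dT) → PCR, 6-FAM label, HpaI cut (2 h, 37 C) → capillary electrophoresis. Bidirectional fit vs DMSO.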

[8] = ATG_Ets_CIS: Attagene CIS-FACTORIAL HepG2 Assay for human Erythroblast Transformation Specific (ETS) (AID 2282941); conditions: HepG2 ETS cis-reporter transcription, actives raise or lower the signal
Outline: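 Bidirectional fit versus DMSO of reporter mRNA signal, detected by RT-PCR and capillary electrophoresis in HepG2 cells transiently transfected with cis-element reporters and dosed 24 h.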

[9] = target: Hepatocyte nuclear factor 3-beta (Homo sapiens) (UniProt Q9Y261); test: ATG_FoxA2_CIS: Attagene CIS-FACTORIAL HepG2 Assay for human Forkhead box A2 (FOXA2) (AID 2282942); conditions: HepG2 cis-reporter transcription factor activity, 24 h; actives raise or lower the signal
Outline: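 Reporter transcript induction is measured by fluorescence after capillary electrophoresis of RT-PCR products from HepG2 cells exposed 24 h. Cis-regulated reporter units report endogenous factor activity; curves fitted both directions against DMSO.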

[10] = ATG_FoxO_CIS: Attagene CIS-FACTORIAL HepG2 Assay for human Forkhead box O (FoxO) (AID 2282943); conditions: HepG2 Attagene cis-reporter, FoxO element, mRNA; actives raise or lower the signal
Outline: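 Values reflect reporter mRNA induction or loss in HepG2 cells 24 h post-dosing, fitted bidirectionally with DMSO as negative control and baseline. Detection used RT-PCR and fluorescence capillary electrophoresis.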

[11] = ATG_GATA_CIS: Attagene CIS-FACTORIAL HepG2 Assay for human GATA Binding Protein (AID 2282944); conditions: HepG2 GATA cis-element reporter, Attagene multiplex mRNA; actives raise or lower the signal
Outline: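 Transient MRTU transfection, HepG2, 24 h compound exposure. Total RNA → oligo(dT) RT → PCR → 6-FAM primer extension → HpaI cut → CE. Bidirectional fit vs DMSO.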

[12] = ATG_M_32_CIS: Attagene CIS-FACTORIAL HepG2 Assay for M32 Transcription Factor (Internal Marker) (AID 2282949); conditions: HepG2 Attagene cis-factorial M32 reporter, mRNA; actives raise or lower the signal;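 note: background control marker of the multiplexed CIS panel rather than a real target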
Outline: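 Using DMSO as baseline, bidirectional curve fits were applied to reporter mRNA signals. These came from transiently transfected HepG2 cells exposed for 24 h, with RNA analysed by RT-PCR, FAM primer extension, HpaI digestion and CE.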

[13] = target: Heat shock factor protein 1 (Homo sapiens) (UniProt Q00613); test: ATG_HSE_CIS: Attagene CIS-FACTORIAL HepG2 Assay for human Heat Shock Transcription Factor 1 (HSE) (AID 2282953); conditions: HepG2 HSE cis-reporter, Attagene RNA transcription; actives raise or lower the signal
Outline: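 HepG2, transient MRTU transfection, cis-promoter reporters (endogenous TF activity). 24 h compound. RNA → oligo(dT) RT → PCR → 6-FAM primer extension → HpaI cut → CE. Bidirectional fit vs DMSO.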

[14] = ATG_PXRE_CIS: Attagene CIS-FACTORIAL HepG2 Assay for human Pregnane X Receptor Element (PXRE) (AID 2282957); conditions: HepG2 Attagene CIS-FACTORIAL PXRE reporter, mRNA; actives raise or lower the signal
Outline: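 Reporter transcripts under endogenous PXR-responsive cis-regulation quantified from total RNA of transfected HepG2 cells 24 h post-dosing, via RT-PCR with fluorescent primer extension and capillary electrophoresis. Gain or loss of signal fitted against DMSO baseline.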

[15] = ATG_Sox_CIS: Attagene CIS-FACTORIAL HepG2 Assay for human SRY-box transcription factor (SOX) (AID 2282960); conditions: HepG2 Attagene cis-factorial SOX reporter, mRNA; actives raise or lower the signal
Outline: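 Measures mRNA induction of a SOX1-associated reporter in HepG2 after 24 h dosing. Fluorescently labelled RT-PCR fragments are separated by capillary electrophoresis, and gain or loss relative to DMSO control is fitted.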

[16] = target: Transcription factor Sp1 (Homo sapiens) (UniProt P08047); test: ATG_Sp1_CIS: Attagene CIS-FACTORIAL HepG2 Assay for human Specificity Protein 1 (Sp1) (AID 2282961); conditions: HepG2 Sp1 cis-reporter transcription, actives raise or lower the signal
Outline: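 Cells: HepG2, transiently transfected with cis-regulated multiplexed reporters. Exposure: 24 h. Detection: reporter transcripts amplified, fluorescently labeled, restriction-digested and sized by capillary electrophoresis. Analysis: bidirectional fit relative to DMSO.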

[17] = ATG_SREBP_CIS: Attagene CIS-FACTORIAL HepG2 Assay for human Sterol Regulatory Element Binding (SREBP) (AID 2282962); conditions: HepG2 Attagene cis-factorial SREBP reporter, mRNA; actives raise or lower the signal
Outline: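 In this cis-format assay, HepG2 liver cells express reporters controlled by promoter elements responsive to native transcription factors. Exposure lasts 24 h; reporter mRNA fluorescence from capillary electrophoresis gives the signal, fitted bidirectionally against DMSO.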

[18] = target: Signal transducer and activator of transcription 3 (Homo sapiens) (UniProt P40763); test: ATG_STAT3_CIS: Attagene CIS-FACTORIAL HepG2 Assay for human Signal Transducer and Activator of Transcription 3 (STAT3) (AID 2282963); conditions: HepG2, Attagene cis-factorial STAT3 reporter transcription; actives raise or lower the signal
Outline: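 Uses human liver HepG2 transiently carrying cis-regulated reporter transcription units. Following 24 h dosing, reporter mRNA induction was detected by RT-PCR and capillary electrophoresis, analysed bidirectionally versus DMSO.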

[19] = ATG_TA_CIS: Attagene CIS-FACTORIAL HepG2 Assay for human TA Basal Promoter (AID 2282964); conditions: HepG2 Attagene CIS-factorial TA basal promoter reporter; actives raise or lower the signal
Outline: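 Read-out: fluorescent reporter-transcript fragments resolved by capillary electrophoresis after RT-PCR and HpaI digestion. Source: HepG2 cells carrying transiently transfected multi-reporter cis constructs, treated 24 h. Endpoint fitted bidirectionally relative to DMSO.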

[20] = target: Androgen receptor (Homo sapiens) (UniProt P10275); test: ATG_AR_TRANS: Attagene TRANS-FACTORIAL HepG2 Assay for human Androgen Receptor (AR) (AID 2282973; active = hit-call score of the fitted dose curve at least 0.9, where 1 is the maximum); conditions: HepG2 Attagene TRANS-FACTORIAL AR reporter transcription
Outline: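 Transcriptional activity of an exogenous AR–Gal4 fusion read as GAL4-UAS reporter transcript levels in transfected human HepG2 cells after 24 h dosing. Detection via RT-PCR, 6-FAM labelling, HpaI digest and capillary electrophoresis; increase over DMSO baseline.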

Measured: AC50

Chain of Heat shock factor protein 1 (Homo sapiens) (Q00613 whole entry, looked up): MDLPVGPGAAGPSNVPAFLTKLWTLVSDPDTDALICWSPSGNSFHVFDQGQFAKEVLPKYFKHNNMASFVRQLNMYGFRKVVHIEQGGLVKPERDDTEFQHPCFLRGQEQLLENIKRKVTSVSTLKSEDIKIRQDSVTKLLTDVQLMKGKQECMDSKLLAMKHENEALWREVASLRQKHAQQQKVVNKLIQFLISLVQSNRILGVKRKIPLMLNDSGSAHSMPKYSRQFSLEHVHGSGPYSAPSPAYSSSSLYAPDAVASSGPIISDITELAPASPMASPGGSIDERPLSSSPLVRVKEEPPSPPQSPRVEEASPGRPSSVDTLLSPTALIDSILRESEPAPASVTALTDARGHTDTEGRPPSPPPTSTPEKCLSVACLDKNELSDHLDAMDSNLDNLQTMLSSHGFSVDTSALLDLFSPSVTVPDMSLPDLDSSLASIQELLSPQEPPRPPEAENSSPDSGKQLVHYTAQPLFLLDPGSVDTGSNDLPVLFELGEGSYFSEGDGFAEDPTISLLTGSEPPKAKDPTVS
Chain of Transcription factor Sp1 (Homo sapiens) (P08047 whole entry, looked up): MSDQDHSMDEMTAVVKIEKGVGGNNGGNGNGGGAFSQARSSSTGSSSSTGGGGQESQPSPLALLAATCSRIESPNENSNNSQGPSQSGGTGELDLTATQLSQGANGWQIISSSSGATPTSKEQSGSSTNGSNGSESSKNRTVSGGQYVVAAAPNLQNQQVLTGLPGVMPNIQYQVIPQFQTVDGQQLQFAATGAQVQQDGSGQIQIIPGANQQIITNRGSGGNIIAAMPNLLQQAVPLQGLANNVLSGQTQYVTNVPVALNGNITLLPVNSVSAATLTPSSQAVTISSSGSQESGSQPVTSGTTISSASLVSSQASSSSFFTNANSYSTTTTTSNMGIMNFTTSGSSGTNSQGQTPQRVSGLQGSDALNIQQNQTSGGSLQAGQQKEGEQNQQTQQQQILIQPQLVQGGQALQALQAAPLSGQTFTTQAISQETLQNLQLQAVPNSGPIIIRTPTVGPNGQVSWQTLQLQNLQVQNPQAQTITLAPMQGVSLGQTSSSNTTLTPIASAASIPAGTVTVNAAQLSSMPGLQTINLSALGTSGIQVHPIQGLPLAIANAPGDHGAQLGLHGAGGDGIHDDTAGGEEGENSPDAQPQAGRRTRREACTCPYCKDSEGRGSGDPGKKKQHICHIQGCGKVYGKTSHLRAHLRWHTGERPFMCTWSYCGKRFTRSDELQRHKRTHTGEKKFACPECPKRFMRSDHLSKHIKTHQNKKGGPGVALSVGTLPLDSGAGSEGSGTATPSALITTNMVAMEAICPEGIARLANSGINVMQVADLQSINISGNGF
Chain of Transcription factor E2F1 (Homo sapiens) (Q01094 whole entry, looked up): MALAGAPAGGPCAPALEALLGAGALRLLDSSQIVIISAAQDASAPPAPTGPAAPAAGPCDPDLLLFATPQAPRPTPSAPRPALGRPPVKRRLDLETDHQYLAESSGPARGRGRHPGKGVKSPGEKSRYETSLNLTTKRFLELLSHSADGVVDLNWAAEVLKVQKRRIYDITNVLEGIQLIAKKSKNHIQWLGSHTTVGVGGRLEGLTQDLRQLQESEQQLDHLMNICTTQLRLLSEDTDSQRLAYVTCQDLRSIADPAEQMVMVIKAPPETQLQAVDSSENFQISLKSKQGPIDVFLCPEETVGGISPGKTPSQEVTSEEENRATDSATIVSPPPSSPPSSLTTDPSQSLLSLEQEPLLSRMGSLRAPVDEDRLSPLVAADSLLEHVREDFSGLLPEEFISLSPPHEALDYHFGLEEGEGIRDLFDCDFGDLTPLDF
Chain of Hepatocyte nuclear factor 3-beta (Homo sapiens) (Q9Y261 whole entry, looked up): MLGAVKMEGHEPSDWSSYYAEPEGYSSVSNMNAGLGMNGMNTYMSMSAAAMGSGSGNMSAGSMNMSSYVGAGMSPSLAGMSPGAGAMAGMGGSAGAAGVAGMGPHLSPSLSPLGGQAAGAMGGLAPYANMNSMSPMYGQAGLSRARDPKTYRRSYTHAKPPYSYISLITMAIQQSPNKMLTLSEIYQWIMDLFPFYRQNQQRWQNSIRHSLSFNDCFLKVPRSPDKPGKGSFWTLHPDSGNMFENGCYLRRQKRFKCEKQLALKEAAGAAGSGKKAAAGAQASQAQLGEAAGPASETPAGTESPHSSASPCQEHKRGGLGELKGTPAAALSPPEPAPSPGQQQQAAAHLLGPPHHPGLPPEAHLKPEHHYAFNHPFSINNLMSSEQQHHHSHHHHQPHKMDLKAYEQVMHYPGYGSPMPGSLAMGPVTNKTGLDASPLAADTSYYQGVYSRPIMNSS
Chain of Signal transducer and activator of transcription 3 (Homo sapiens) (P40763 whole entry, looked up): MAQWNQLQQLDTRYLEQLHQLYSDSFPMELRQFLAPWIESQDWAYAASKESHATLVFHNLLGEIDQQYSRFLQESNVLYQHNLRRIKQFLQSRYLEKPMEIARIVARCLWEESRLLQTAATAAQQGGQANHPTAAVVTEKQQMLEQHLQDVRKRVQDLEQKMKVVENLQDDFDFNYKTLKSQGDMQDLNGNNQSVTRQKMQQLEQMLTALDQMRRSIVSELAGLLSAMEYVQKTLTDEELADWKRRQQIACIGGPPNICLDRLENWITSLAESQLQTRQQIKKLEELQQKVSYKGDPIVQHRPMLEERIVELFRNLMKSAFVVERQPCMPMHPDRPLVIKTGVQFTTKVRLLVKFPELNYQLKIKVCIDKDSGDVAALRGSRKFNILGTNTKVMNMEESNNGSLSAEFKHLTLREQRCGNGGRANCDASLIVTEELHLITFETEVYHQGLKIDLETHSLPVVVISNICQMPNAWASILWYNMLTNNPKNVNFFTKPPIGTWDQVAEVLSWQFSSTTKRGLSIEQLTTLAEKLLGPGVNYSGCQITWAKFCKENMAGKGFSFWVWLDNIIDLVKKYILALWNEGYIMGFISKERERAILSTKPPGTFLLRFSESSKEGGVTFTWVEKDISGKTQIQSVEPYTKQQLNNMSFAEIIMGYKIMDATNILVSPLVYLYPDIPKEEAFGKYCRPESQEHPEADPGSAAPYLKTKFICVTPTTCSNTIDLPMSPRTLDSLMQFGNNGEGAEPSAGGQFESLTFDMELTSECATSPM
Chain of Androgen receptor (Homo sapiens) (P10275 whole entry, looked up, the tested form may be a part): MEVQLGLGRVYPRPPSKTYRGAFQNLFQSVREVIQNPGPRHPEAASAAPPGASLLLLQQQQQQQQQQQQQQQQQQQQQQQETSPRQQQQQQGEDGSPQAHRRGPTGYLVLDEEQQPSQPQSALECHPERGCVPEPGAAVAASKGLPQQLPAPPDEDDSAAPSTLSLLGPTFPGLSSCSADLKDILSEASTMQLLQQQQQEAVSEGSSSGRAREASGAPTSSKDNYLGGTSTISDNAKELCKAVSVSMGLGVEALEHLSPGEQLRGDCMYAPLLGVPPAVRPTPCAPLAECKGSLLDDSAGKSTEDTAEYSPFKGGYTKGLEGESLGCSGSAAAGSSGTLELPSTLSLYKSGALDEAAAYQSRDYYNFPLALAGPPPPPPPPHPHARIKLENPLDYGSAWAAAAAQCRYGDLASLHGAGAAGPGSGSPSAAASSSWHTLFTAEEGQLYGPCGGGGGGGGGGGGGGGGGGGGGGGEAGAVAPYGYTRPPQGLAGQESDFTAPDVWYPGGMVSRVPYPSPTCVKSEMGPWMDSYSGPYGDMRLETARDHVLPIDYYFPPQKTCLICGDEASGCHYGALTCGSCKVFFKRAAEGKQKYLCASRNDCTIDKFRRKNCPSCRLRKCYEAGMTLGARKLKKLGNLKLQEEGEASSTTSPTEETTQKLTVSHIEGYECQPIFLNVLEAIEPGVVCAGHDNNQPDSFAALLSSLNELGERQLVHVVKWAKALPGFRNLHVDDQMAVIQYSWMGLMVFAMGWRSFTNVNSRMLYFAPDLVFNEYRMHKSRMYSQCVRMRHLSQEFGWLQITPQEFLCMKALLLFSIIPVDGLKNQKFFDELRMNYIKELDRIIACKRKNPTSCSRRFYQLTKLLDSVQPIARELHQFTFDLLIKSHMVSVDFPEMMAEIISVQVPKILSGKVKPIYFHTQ

SCc1ccco1
active: [14] 27700 nM
inactive: [1] | [2] | [3] | [4] | [5] | [6] | [7] | [8] | [9] | [10] | [11] | [12] | [13] | [15] | [16] | [17] | [18] | [19] | [20]

O=C(O)C(Br)Br
inactive: [1] | [2] | [3] | [4] | [5] | [6] | [7] | [8] | [9] | [10] | [11] | [12] | [13] | [14] | [15] | [16] | [17] | [18] | [19]

O=S(=O)(O)OOS(=O)(=O)O
inactive: [1] | [2] | [3] | [4] | [5] | [6] | [7] | [8] | [9] | [10] | [11] | [12] | [13] | [15] | [16] | [17] | [18] | [19]
active: [14] 56700 nM

CCCOCCOCCOCCO
inactive: [20]

O=[N+]([O-])O.O=[N+]([O-])O.[Cd]
active: [1] 1980 nM | [2] 666 nM | [11] 11100 nM | [13] 1420 nM | [14] 872 nM | [15] 1310 nM | [16] 1380 nM | [18] 11100 nM
inactive: [3] | [4] | [5] | [6] | [7] | [8] | [9] | [10] | [12] | [17] | [19]

CC(C)(Cl)Cl
inactive: [1] | [2] | [3] | [4] | [5] | [6] | [7] | [8] | [9] | [10] | [11] | [12] | [13] | [14] | [15] | [16] | [17] | [18] | [19]
